Screening results deposited in PubChem by National Center for Advancing Translational Sciences (NCATS).
Compounds with a hit are over-represented: about 5.8% of the library has one in this group of screens.
SW480 rerep – A quantitative high throughput screen for small molecules that induce DNA re-replication in SW480 colon adenocarcinoma cells; SW480 DNA re-replication, Hoechst DNA content imaging, 48 h; Potency, µM (top dose mostly 46.1 µM), for the others: at the highest dose re-replication activation, usual class: activators; actives 1.8% (n = 340,000); also: % of control where 0% means no effect; nearly all actives have a fitted effect of over 55% in size
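Cells (250 per well) received 23 nL compound or DMSO by pin tool and were kept 48 hr at 37 C, 5% CO2. Nuclei were then stained with Hoechst for 40 min and scanned for DNA content.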
12-LOX inh – Primary qHTS assay for inhibitors of human arachidonate 12S-lipoxygenase (ALOX12): Round 2. actives 1.1% (n = 580,000). Polyunsaturated fatty acid lipoxygenase ALOX12 (Homo sapiens), P18054. purified 12hLO, xylenol orange hydroperoxide absorbance. Potency, µM (titrated, usually from 108 µM), without a hit: at the highest dose activity change, negative = inhibition, actives largely listed as inhibitors. AID 1671190, 2021; also: % is scaled to controls: 0 for no effect and ±100 for the full control effect
Target sequence (P18054 whole entry, looked up): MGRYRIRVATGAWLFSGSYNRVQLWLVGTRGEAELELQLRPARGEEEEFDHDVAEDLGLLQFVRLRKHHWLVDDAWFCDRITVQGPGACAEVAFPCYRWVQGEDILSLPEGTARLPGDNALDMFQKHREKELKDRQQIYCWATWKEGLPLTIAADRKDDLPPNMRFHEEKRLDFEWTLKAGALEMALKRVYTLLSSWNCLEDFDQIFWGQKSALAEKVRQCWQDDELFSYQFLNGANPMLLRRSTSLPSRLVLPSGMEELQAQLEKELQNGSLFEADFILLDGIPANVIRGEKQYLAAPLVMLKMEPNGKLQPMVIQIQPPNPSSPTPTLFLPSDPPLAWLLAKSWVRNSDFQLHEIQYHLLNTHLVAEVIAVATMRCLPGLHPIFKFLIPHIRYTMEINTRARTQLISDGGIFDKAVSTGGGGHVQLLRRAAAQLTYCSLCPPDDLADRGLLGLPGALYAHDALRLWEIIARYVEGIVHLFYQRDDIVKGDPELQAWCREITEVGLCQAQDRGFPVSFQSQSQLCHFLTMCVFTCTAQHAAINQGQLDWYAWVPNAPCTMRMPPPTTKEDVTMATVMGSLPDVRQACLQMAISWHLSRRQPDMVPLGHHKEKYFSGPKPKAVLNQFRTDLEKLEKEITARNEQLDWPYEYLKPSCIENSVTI
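Purified human 12hLO at 150 nM in 25 mM Hepes, 0.01% Triton X-100, pH 7.0, preincubated 15 min at room temperature with compound. Reaction started with 40 uM arachidonic acid, 30 min at room temperature. Hydroperoxide measured by Fe-xylenol orange, 573/405 nm absorbance ratio.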
KB-3-1 tox – qHTS assay for MDR1-selective chemotherapeutics: Primary screen using the parental adenocarcinoma cell KB-3-1. actives 1.4% (n = 400,000). KB-3-1 viability, CellTiter-Glo ATP luminescence, 72 h. AID 1347075, 2019. Potency, µM (series often up to 46.1 µM), actives largely listed as cytotoxic; also: % is scaled to controls: 0 for no effect and ±100 for the full control effect; nearly all actives have a fitted effect of over 60% in size
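Using CellTiter-Glo luminescence, growth of non-resistant KB-3-1 adenocarcinoma cells is assessed 72 h after pin-tool compound addition at 37 °C. Normalized responses across the concentration series yield fitted curves.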
MCF10A rereplic – A quantitative high throughput screen for small molecules that induce DNA re-replication in MCF 10a normal breast cells | MCF 10A DNA re-replication, Hoechst nuclear intensity, 48 h | Potency, µM (top dose mostly 46.1 µM), without a hit: at the highest dose activity, positive = re-replication, most hits filed as activators | actives 2.9% (n = 350,000); also: % of control where 0% means no effect; nearly all actives have a fitted effect of over 50% in size
PINK1 modulator – A Quantitative High throughput Screen to Identify Chemical Modulators of PINK1 Expression. PINK1 immunofluorescence, high-content cytometry, 24 h. Potency, µM (series often up to 76.6 µM), for inactives: at the highest dose activation (PINK1 increase), actives largely listed as activators. actives 0.2% (n = 410,000). AID 624263, 2012; active = well fitted activation curve with a large enough effect; inconclusive = small, poorly fitted or top-dose-only effect; cell line not stated here; also: % of control where 0% means no effect; nearly all actives have a fitted effect of over 65% in size
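Compound titrations (5 concentrations, 24 h) on a stable cell line; DMSO and CCCP controls. Endpoint: fixed-cell PINK1 immunofluorescence with mitochondrial, cell and nuclear markers, scanned by microplate cytometer.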
KB-V1 cytotox – qHTS assay for MDR1-selective chemotherapeutics: Primary screen using the drug-selected MDR subline cells KB-V1. KB-V1 MDR cells viability, CellTiter-Glo, 72 h. Potency, µM (titrated, usually from 46.1 µM), usual class: cytotoxic. actives 3.4% (n = 400,000); also: % is scaled to controls: 0 for no effect and ±100 for the full control effect; nearly all actives have a fitted effect of over 60% in size
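Readout: CellTiter-Glo luminescence, 10 min after addition. Cells: KB-V1 MDR subline, 72 h at 37 degrees C with compound. Analysis: corrected, normalized data fitted to concentration-effect curves.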
Active calls of the source: *; i = inactive; u = inconclusive; x = not tested or not shown; [ ] = remark or other dose. Unless noted, calls follow the shape of the dose curve; as a rule, active = well fitted curve in the direction sought with a large enough effect; inconclusive = small, poorly fitted or top-dose-only effect, or another doubt; inactive = no such curve, though single readings can be large; an effect the other way counts as inactive or inconclusive. Potency is read from the fitted curve at half-maximal effect.

SMILES	SW480 rerep	12-LOX inh	KB-3-1 tox	MCF10A rereplic	PINK1 modulator	KB-V1 cytotox
COc1ccc(NC(=O)c2cc(-c3ccccc3OC)on2)cc1	3.5µM*	10%	4µM*	u	21%[38.3 µM]	1µM*
CC(NC(=O)c1ccc2c(c1)CCCC2)c1ccc(F)cc1F (centres undefined)	x	40µM*	x	x	x	x
CCCCCc1ccc(-c2ccc(C(C)=O)cc2)cc1	x	-9%	x	x	x	x
CC(C)(C)NC(=O)N1CCCCCCNC(=O)[C@@H]2C[C@@H](c3nc(-c4cccnc4)no3)C[C@@H]21	x	32%	x	x	x	x
COc1ccc(CNC(=O)c2sc(=O)n(Cc3ccc(S(=O)(=O)N(C)C)cc3)c2C)cc1	x	1%	u	x	0%	u
NC1CC1c1ccc2ccccc2c1 (centres undefined)	x	10%	x	x	x	x
c1ccc(CNc2ncnc3c2oc2ccccc23)nc1	0%	-8%	i	6%	1%	21µM*
COc1cccc(NC(=O)CC2Sc3ccccc3NC2=O)c1 (centres undefined)	x	-9%	x	x	x	x
Cc1cccc(C)c1Nc1c(-c2ccc(N3CCOCC3)cc2)nc2cnccn12	u	-19%	i	23µM*	3%	i
Cc1ccc(-n2[nH]c(C)c(/C=N/Nc3ccc([N+](=O)[O-])cc3[N+](=O)[O-])c2=O)cc1C	2%	-15%	u	15µM*	u	13µM*
N#Cc1nc(COc2ccccc2F)oc1NCCCN1CCOCC1	x	48%	x	x	x	x
CCCCNCCOCCOc1ccccc1-c1ccccc1	u	u	i	23%	8%	18µM*
COc1cccc(-c2cnc3c(NC=O)cc(-c4cc(C)c(O)c(C)c4)cn23)c1	x	u	6.5µM*	x	8%	u
Nc1nc(CN2CCN(Cc3ccccc3)CC2)nc(Nc2ccccc2)n1	4%	2%	u	2%	7%[38.3 µM]	21µM*
O=C(NCc1cccnc1)c1cc(S(=O)(=O)N2CCCCC2)ccc1Cl	-1%	20%	i	1%	1%	i
Cc1c(C)n(CCN(C)C)c2ccc(C(=O)OCCN(C)C)cc12	26%	-19%	i	-2%	-1%	i
CCn1cc(CNC(=O)CCSc2nc(-c3ccco3)cc(C(F)(F)F)n2)cn1	u	0%	u	u	6%	4.6µM*
CC1CCN(C(=O)CN(C)S(=O)(=O)c2cccc3nsnc23)CC1	-3%	3%	i	1%	-3%	23µM*
O=C(Cn1cccc1-c1nc(-c2ccccc2)no1)N1CCN(c2ccccc2F)CC1	x	21%	x	x	x	x
O=S(Cc1cccc(C(F)(F)F)c1)Cc1ccc(F)cc1Cl (centres undefined)	x	-29%	x	x	x	x
